# Source: PubChem BioAssay (EPA / NIEHS)
# Inconclusive results are not listed. Activity calls are given as the source filed them. Rule for the calls: active = hit-call score of the fitted dose curve at least 0.9, where 1 is the maximum; inconclusive = response in the unintended direction; inactive = score below 0.9.
# Experiments:
# [1] = biological target: human Histamine 1 Receptor (H1), HRH1 (gene 3269) (UniProt P35367); test: NVS_GPCR_hH1: NovaScreen (NVS) G Protein-Coupled Receptor Assay for human Histamine 1 Receptor (H1) (AID 2283268)
# Procedure, shortened: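 Cell-free radioligand displacement at human H1 receptor, 1 h, filter scintillation counting; primary screen 25 uM in duplicate, hits in concentration series; loss of binding fitted vs DMSO.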
# [2] = biological target: D(1A) dopamine receptor (Homo sapiens) (UniProt P21728); test: NVS_GPCR_hDRD1: NovaScreen (NVS) G Protein-Coupled Receptor Assay for human Dopamine Receptor D1 (DRD1) (AID 2283269)
# Procedure, shortened: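 Cell-free competition with radioligand, filter-trapped and scintillation-counted 1 h post-dose, using HEK293-derived human D1 preparation. Duplicate single-point testing at 25 uM first, then concentration series for actives; DMSO served as baseline, loss-of-signal scored.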
# [3] = biological target: rat Serotonin, 5-Hydroxytryptamine Receptor 1 (5HT1), Non-Selective Binding, Htr1a (gene 24473) (UniProt P19327); test: NVS_GPCR_r5HT1_NonSelective: NovaScreen (NVS) G Protein-Coupled Receptor Assay for rat Serotonin, 5-Hydroxytryptamine Receptor 1 (5HT1), Non-Selective Binding (AID 2283286)
# Procedure, shortened: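 Rat cortical membranes, radioligand displacement, 1 h incubation, read by filter scintillation. Primary screen in duplicate at 25 uM. Hits (e.g. ≥30% inhibition) went to concentration-response up to 50 uM, fitted as loss of binding versus DMSO.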
# [4] = biological target: rat Adrenergic, Alpha 1, Non-selective Receptor (Adra1), Adra1a (gene 29412) (UniProt P43140); test: NVS_GPCR_rAdra1_NonSelective: NovaScreen (NVS) G Protein-Coupled Receptor Assay for rat Adrenergic, Alpha 1, Non-selective Receptor (Adra1) (AID 2283289)
# Procedure, shortened: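 Rat forebrain membranes; radioligand displacement read by filter-based scintillation counting 1 h after dosing. Primary screen in duplicate at 25 uM; hits (e.g. ≥30% inhibition) rerun as concentration–response to 50 uM max. Fitted versus DMSO.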
# [5] = biological target: human Leukotriene B4 Receptor 1 (LTB4-BLT1), LTB4R (gene 1241) (UniProt Q15722); test: NVS_GPCR_hLTB4_BLT1: NovaScreen (NVS) G Protein-Coupled Receptor Assay for human Leukotriene B4 Receptor 1 (LTB4-BLT1) (AID 2283271)
# Procedure, shortened: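 Radioligand displacement binding on receptor extracted from human neutrophils, cell-free, 1 h after dosing; filter-based scintillation counting. Primary screen in duplicate at 25 uM, actives retested in concentration-response up to 50 uM; loss of signal versus DMSO.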
# [6] = biological target: Neuropeptide Y receptor type 2 (Homo sapiens) (UniProt P49146); test: NVS_GPCR_hNPY2: NovaScreen (NVS) G Protein-Coupled Receptor Assay for human Neuropeptide Receptor Y2 (NPY2) (AID 2283277)
# Procedure, shortened: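 Radioligand binding on membranes extracted from SK-N-MC cells, cell-free, read 1 h after dosing by filter-based scintillation counting. Loss of signal vs DMSO. Primary screen in duplicate at 25 uM; actives followed up in concentration-response up to 50 uM.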
# [7] = biological target: human Thromboxane A2 Receptor (TXA2), TBXA2R (gene 6915) (UniProt P21731); test: NVS_GPCR_hTXA2: NovaScreen (NVS) G Protein-Coupled Receptor Assay for human Thromboxane A2 Receptor (TXA2) (AID 2283282);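 note: actives reduce bound radioligand signal relative to DMSO baseline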
# Procedure, shortened: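 Cell-free radioligand binding with human platelet-derived receptor; 1 h after dosing, filter-based scintillation counting, loss of signal vs DMSO. Primary screen in duplicate at 25 uM.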
# [8] = biological target: human Vasopressin 1A Receptor (V1A), AVPR1A (gene 552) (UniProt P37288); test: NVS_GPCR_hV1A: NovaScreen (NVS) G Protein-Coupled Receptor Assay for human Vasopressin 1A Receptor (V1A) (AID 2283284)
# Procedure, shortened: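 Cell-free radioligand displacement on human platelet preparations, 1.5 h incubation, filter-based scintillation counting. Chemicals first tested in duplicate at 25 uM; actives then run in concentration-response up to 50 uM, loss of signal fitted against DMSO.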
# [9] = biological target: mouse Cholecystokinin, CCK1 Receptor (CCKA), Cckar (gene 12425) (UniProt O08786); test: NVS_GPCR_mCCKAPeripheral: NovaScreen (NVS) G Protein-Coupled Receptor Assay for mouse Cholecystokinin, CCK1 Receptor (CCKA) (AID 2283285)
# Procedure, shortened: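 Radioligand competitive displacement on mouse pancreatic membranes, 2 h incubation; filter-based scintillation counting, loss of signal versus DMSO. Single-concentration screen at 25 uM in duplicate, actives retested in concentration-response up to 50 uM.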
# [10] = biological target: Muscarinic acetylcholine receptor M2 (Homo sapiens) (UniProt P08172); test: NVS_GPCR_hM2: NovaScreen (NVS) G Protein-Coupled Receptor Assay for human Muscarinic, M2 Receptor (AID 2283273)
# Procedure, shortened: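 CHO membrane prep, radioligand + test compound, 1 h; filtration, scintillation count. Screen 25 uM duplicate → conc. series for actives. Readout: decrease in binding vs DMSO control.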
# [11] = biological target: human Opioid Receptor Delta 1 (Opiate D1), OPRD1 (gene 4985) (UniProt P41143); test: NVS_GPCR_hOpiate_D1: NovaScreen (NVS) G Protein-Coupled Receptor Assay for human Opioid Receptor Delta 1 (Opiate D1) (AID 2283280)
# Procedure, shortened: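 Radioligand displacement on membranes from CHO cells expressing the receptor, read by filter scintillation counting 1 h after dosing. Duplicate single-point screen at 25 uM, then concentration series for actives; loss of signal versus DMSO.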
# [12] = biological target: human Orphanin, Opioid Related Nociceptin Receptor 1 (ORL1), OPRL1 (gene 4987) (UniProt P41146); test: NVS_GPCR_hORL1: NovaScreen (NVS) G Protein-Coupled Receptor Assay for human Orphanin, Opioid Related Nociceptin Receptor 1 (ORL1) (AID 2283283)
# Procedure, shortened: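 Filter-based radioligand displacement with receptor extracted from HEK293 cells, read 1 hour after dosing by scintillation counting. Duplicate single-point screen at 25 uM; qualifying chemicals then run in concentration-response to 50 uM, analysed relative to DMSO.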
# [13] = biological target: human Opioid Receptor Mu (Opiate Mu), OPRM1 (gene 4988) (UniProt P35372); test: NVS_GPCR_hOpiate_mu: NovaScreen (NVS) G Protein-Coupled Receptor Assay for human Opioid Receptor Mu (Opiate Mu) (AID 2283290);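 note: hits lower bound tracer signal versus DMSO meaning displacement of the ligand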
# Procedure, shortened: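 Primary screen in duplicate at 25 uM, with actives followed in concentration series. CHO-derived receptor membranes, cell-free; bound radioligand read by scintillation counting after filtration at 2.5 h, decrease scored against DMSO.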
# [14] = biological target: Muscarinic acetylcholine receptor M1 (Homo sapiens) (UniProt P11229); test: NVS_GPCR_hM1: NovaScreen (NVS) G Protein-Coupled Receptor Assay for human Muscarinic, M1 Receptor (AID 2283270)
# Procedure, shortened: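 Cell-free radioligand displacement using membrane protein extracted from CHO cells, read by filter-based scintillation counting 1 h after dosing. Loss of bound signal fitted versus DMSO; primary screen single concentration 25 uM in duplicate, actives followed by concentration series.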
# [15] = biological target: Muscarinic acetylcholine receptor M3 (Homo sapiens) (UniProt P20309); test: NVS_GPCR_hM3: NovaScreen (NVS) G Protein-Coupled Receptor Assay for human Muscarinic, M3 Receptor (AID 2283272)
# Procedure, shortened: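 Radioligand displacement binding on human M3 receptor in CHO-derived membranes, 1 h incubation, filter-based scintillation counting. Primary screen in duplicate at 25 uM; actives followed up in concentration series; loss of signal versus DMSO.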
# [16] = tested on: rabbit Platelet Activating Factor Receptor (PAF), gene 100354046; test: NVS_GPCR_rabPAF: NovaScreen (NVS) G Protein-Coupled Receptor Assay for rabbit Platelet Activating Factor Receptor (PAF) (AID 2283287)
# Procedure, shortened: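 Rabbit platelet membrane preparation; radioligand displacement read by filter-based scintillation counting 1 h after dosing, loss of signal versus DMSO. Primary screen in duplicate at 25 uM, actives followed up in concentration series.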
# [17] = biological target: mouse Cholecystokinin, CCK2 Receptor (CCKB), Cckbr (gene 12426) (UniProt P56481); test: NVS_GPCR_mCKKBCentral: NovaScreen (NVS) G Protein-Coupled Receptor Assay for mouse Cholecystokinin, CCK2 Receptor (CCKB) (AID 2283293)
# Procedure, shortened: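 Radioligand displacement binding on mouse forebrain membranes, 2 h exposure, filter-based scintillation counting. Primary screen in duplicate at 25 uM; actives (e.g. ≥30% inhibition) retested in concentration-response up to 50 uM; loss of binding signal relative to DMSO.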
# Chain of human Histamine 1 Receptor (H1), HRH1 (gene 3269) (P35367 whole entry, looked up): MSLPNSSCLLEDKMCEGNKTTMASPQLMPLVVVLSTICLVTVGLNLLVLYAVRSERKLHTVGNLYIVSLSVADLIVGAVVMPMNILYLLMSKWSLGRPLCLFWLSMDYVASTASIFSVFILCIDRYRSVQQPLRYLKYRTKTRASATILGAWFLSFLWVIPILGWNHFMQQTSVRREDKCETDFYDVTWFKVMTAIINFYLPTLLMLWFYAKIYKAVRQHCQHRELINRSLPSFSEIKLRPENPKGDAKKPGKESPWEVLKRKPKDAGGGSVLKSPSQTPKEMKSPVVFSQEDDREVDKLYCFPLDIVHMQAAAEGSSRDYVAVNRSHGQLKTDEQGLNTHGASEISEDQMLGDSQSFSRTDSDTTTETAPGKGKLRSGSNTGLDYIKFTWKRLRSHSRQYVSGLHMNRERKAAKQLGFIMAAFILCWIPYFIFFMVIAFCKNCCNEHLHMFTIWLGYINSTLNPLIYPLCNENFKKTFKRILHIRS
# Chain of rat Adrenergic, Alpha 1, Non-selective Receptor (Adra1), Adra1a (gene 29412) (P43140 whole entry, looked up): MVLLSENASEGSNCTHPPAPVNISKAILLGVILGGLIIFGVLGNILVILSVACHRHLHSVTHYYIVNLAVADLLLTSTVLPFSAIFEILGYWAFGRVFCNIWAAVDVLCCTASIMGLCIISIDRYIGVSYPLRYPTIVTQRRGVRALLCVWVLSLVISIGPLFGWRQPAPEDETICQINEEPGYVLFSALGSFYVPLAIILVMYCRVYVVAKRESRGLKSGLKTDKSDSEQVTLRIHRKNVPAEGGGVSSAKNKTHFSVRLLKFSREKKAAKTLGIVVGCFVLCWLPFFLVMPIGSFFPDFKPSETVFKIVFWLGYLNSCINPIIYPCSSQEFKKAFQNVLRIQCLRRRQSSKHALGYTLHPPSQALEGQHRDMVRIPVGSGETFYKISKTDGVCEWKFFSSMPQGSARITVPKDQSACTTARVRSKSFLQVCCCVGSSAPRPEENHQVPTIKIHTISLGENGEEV
# Chain of human Leukotriene B4 Receptor 1 (LTB4-BLT1), LTB4R (gene 1241) (Q15722 whole entry, looked up): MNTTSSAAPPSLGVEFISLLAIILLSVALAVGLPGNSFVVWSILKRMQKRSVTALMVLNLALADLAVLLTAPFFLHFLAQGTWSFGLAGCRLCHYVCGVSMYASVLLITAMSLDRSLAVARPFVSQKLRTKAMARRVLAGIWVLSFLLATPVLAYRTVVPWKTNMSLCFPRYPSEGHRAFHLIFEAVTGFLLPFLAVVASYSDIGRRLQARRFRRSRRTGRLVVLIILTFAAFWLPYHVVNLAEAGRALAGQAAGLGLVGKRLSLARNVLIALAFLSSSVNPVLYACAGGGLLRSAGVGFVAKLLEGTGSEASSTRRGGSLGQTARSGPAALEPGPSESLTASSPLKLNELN
# Chain of mouse Cholecystokinin, CCK1 Receptor (CCKA), Cckar (gene 12425) (O08786 whole entry, looked up): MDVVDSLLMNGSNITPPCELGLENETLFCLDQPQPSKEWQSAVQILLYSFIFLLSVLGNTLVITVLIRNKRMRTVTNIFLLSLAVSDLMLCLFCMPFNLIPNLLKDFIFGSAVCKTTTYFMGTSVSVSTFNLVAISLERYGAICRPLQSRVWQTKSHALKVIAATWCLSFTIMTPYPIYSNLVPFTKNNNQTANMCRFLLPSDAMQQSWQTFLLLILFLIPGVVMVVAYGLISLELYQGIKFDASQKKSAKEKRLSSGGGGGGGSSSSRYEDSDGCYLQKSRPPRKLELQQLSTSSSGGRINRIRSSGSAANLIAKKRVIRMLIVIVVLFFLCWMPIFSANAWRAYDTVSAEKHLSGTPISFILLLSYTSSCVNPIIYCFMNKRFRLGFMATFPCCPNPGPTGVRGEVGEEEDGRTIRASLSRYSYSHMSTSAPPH
# Chain of Muscarinic acetylcholine receptor M2 (Homo sapiens) (P08172 whole entry, looked up): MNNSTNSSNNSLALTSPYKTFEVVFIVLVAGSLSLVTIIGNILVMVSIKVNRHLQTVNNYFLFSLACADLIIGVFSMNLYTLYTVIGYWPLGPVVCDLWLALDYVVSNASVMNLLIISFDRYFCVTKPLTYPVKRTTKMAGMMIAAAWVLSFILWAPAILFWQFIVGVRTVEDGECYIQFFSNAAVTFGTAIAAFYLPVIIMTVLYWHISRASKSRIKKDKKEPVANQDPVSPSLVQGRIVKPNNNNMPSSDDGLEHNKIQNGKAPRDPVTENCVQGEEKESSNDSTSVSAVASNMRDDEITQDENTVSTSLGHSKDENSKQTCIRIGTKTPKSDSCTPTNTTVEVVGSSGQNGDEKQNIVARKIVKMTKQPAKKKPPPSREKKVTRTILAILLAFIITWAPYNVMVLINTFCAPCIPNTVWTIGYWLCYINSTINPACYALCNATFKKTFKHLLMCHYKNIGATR
# Chain of human Thromboxane A2 Receptor (TXA2), TBXA2R (gene 6915) (P21731 whole entry, looked up): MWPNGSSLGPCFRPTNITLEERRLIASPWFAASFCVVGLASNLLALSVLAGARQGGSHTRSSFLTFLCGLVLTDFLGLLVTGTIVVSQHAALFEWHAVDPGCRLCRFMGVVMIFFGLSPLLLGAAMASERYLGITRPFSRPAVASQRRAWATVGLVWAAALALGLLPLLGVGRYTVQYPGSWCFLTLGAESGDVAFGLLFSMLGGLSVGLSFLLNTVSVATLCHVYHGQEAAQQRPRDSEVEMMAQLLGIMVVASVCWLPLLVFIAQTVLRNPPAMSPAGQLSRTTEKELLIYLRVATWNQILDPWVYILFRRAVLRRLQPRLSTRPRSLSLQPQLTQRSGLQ
# Chain of Muscarinic acetylcholine receptor M1 (Homo sapiens) (P11229 whole entry, looked up): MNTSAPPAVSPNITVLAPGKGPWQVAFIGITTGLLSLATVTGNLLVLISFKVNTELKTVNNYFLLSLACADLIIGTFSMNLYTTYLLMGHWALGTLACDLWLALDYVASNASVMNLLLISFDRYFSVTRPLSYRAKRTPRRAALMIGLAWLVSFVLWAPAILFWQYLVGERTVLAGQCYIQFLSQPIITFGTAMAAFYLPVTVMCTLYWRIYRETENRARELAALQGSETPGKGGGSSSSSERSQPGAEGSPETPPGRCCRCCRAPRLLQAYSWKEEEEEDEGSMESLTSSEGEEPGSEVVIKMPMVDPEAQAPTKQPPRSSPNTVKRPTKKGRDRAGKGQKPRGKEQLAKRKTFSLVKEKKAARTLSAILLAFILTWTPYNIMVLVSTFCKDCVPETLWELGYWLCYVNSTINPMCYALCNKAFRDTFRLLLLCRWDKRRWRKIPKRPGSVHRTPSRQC
# Chain of D(1A) dopamine receptor (Homo sapiens) (P21728 whole entry, looked up): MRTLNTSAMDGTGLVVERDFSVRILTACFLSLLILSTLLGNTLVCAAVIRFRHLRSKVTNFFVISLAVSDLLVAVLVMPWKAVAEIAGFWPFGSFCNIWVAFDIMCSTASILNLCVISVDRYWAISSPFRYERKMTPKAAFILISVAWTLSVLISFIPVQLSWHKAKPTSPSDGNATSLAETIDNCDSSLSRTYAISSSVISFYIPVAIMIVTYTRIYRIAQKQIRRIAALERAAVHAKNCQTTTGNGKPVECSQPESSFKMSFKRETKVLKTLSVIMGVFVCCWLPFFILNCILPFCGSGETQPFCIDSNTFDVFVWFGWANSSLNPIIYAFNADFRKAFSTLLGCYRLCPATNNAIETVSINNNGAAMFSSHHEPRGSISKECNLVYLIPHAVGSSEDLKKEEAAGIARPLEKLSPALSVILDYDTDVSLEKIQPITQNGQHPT
# Chain of human Opioid Receptor Mu (Opiate Mu), OPRM1 (gene 4988) (P35372 whole entry, looked up): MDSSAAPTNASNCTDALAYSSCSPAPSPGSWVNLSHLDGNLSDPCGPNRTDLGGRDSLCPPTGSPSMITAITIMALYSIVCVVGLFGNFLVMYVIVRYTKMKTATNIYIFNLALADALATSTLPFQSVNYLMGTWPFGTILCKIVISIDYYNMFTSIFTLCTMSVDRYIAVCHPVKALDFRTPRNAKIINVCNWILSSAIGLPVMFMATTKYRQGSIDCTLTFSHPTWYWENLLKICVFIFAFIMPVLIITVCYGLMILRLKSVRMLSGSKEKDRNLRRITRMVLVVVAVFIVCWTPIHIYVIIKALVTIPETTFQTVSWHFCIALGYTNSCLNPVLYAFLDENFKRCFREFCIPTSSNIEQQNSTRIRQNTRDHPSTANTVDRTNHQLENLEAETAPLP
# Chain of human Orphanin, Opioid Related Nociceptin Receptor 1 (ORL1), OPRL1 (gene 4987) (P41146 whole entry, looked up): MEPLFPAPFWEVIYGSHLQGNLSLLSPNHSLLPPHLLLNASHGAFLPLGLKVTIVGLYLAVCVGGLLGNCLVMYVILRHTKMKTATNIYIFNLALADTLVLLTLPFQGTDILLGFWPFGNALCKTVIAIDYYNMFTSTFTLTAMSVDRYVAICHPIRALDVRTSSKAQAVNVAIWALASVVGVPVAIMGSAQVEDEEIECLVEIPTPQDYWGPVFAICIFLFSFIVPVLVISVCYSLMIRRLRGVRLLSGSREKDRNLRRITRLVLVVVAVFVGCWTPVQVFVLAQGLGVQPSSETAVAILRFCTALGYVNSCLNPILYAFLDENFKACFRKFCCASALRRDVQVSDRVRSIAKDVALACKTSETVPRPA
# Chain of Muscarinic acetylcholine receptor M3 (Homo sapiens) (P20309 whole entry, looked up): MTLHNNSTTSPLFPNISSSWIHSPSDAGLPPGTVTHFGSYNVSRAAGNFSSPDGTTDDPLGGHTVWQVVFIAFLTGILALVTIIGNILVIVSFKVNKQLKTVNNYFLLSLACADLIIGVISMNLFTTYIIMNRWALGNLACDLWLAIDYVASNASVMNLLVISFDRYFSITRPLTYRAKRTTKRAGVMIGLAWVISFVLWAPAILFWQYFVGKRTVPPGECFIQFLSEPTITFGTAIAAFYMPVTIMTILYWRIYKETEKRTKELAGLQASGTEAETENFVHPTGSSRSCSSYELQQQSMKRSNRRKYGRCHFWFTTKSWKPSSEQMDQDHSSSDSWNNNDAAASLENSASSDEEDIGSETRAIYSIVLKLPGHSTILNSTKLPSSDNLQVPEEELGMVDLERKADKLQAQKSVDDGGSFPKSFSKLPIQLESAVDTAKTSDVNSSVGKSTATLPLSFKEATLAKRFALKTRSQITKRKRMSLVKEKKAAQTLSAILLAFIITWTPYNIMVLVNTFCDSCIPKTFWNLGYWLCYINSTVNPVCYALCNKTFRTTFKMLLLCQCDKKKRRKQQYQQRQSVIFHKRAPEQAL
smiles,measurement,setting,value
O=c1[nH]c2ccc(S(=O)CCN3CCC(Cc4ccc(F)cc4)CC3)cc2o1 (stereo unspecified),AC50,[1],0.522 µM (active)
same,AC50,[2],1.23 µM (active)
same,outcome,[3],inactive
same,AC50,[4],1.07 µM (active)
Cc1ccc(S(=O)(=O)O)cc1C,outcome,[5],inactive
C=CCCCCCCCCC(=O)O,outcome,[6],inactive
CC(C)c1cccc(C(C)C)c1N1C(=O)c2ccc(O)cc2C1=O,outcome,[6],inactive
same,AC50,[7],7.4 µM (active)
Cc1ccc(O)cc1,AC50,[8],22.1 µM (active)
Cn1c(=O)cc(Oc2ccc(F)cc2F)c2cnc(NCC(C)(C)O)nc21,AC50,[1],6.95 µM (active)
same,AC50,[9],11.3 µM (active)
O=C(O)CC(O)C(=O)O (stereo unspecified),outcome,[10],inactive
same,outcome,[11],inactive
same,outcome,[12],inactive
same,outcome,[13],inactive
CCOC(=O)c1ccc(C2CCC(NC[C@H](O)COc3ccc(O)c(NS(C)(=O)=O)c3)CC2)cc1 (stereo partly specified),AC50,[1],18.6 µM (active)
same,AC50,[2],21.9 µM (active)
same,AC50,[14],12.7 µM (active)
same,AC50,[15],18 µM (active)
same,AC50,[10],4.31 µM (active)
same,outcome,[13],inactive
Cc1[nH]cnc1C[C@H]1CCc2c(C)c3ccccc3n2C1=O,AC50,[1],4.88 µM (active)
same,outcome,[14],inactive
same,outcome,[5],inactive
same,AC50,[15],15.5 µM (active)
same,outcome,[3],inactive
same,AC50,[16],0.958 µM (active)
same,AC50,[4],3.15 µM (active)
same,AC50,[13],6.29 µM (active)
CCOc1cccc(-n2cc(C(=O)N3CCN(c4cc(C(=O)O)c5ccccc5c4)CC3)nc2-c2ccc(C)cc2)c1,AC50,[1],23.8 µM (active)
same,AC50,[2],17.1 µM (active)
same,AC50,[11],9.02 µM (active)
same,AC50,[7],6.65 µM (active)
same,AC50,[9],0.00589 µM (active)
same,AC50,[13],23.8 µM (active)
On1ccccc1=S,AC50,[12],4.73 µM (active)
same,AC50,[3],16.2 µM (active)
same,outcome,[13],inactive
O=C(CCCCCCCCc1cccnc1)N1CCC(C=C(c2ccccc2)c2ccccc2)CC1,outcome,[15],inactive
same,AC50,[13],24.7 µM (active)
CCN(C(=O)c1cc(C)cc(OC[C@H](C)Nc2ccncc2)c1)C(C)C,AC50,[5],5.9 µM (active)
same,AC50,[15],16.9 µM (active)
same,AC50,[10],10.6 µM (active)
same,AC50,[4],13.4 µM (active)
CC[C@H]1CC[C@H](NCc2cc3c(cc2OC)[C@H]2C[C@H]2C(=O)N3C)[C@H](c2ccccc2)N1,AC50,[14],1.47 µM (active)
same,AC50,[15],12.3 µM (active)
same,AC50,[10],0.835 µM (active)
same,AC50,[4],17.5 µM (active)
same,AC50,[13],5.7 µM (active)
O=P(OC(CCl)CCl)(OC(CCl)CCl)OC(CCl)CCl,AC50,[1],19.8 µM (active)
same,outcome,[2],inactive
same,outcome,[7],inactive
same,outcome,[9],inactive
same,AC50,[16],8.52 µM (active)
CNS(=O)(=O)c1cc(C(=O)N2CCC(CCN3C4CCC3CC(n3c(C)nc5ccccc53)C4)(c3cccc(F)c3)CC2)c(Cl)cc1F (stereo unspecified),AC50,[2],15.8 µM (active)
same,AC50,[10],9.16 µM (active)
same,outcome,[12],inactive
same,AC50,[16],1.33 µM (active)
same,AC50,[4],1.92 µM (active)
same,AC50,[13],4.96 µM (active)
same,outcome,[17],inactive
